The results in this text go back to PubChem BioAssay (Tox21).

Records with an inconclusive call do not appear. Entries that show only a call come without a potency. Some compounds were tested as several samples or in several runs, with calls that do not always agree. Activity calls are given as the source filed them. The call rests on the fitted dose curve; in most records, active means well fitted inhibition curve with a large enough effect in the repeat runs; inconclusive means weak or mixed curves; inactive means no such curve, though single readings can be large or run the other way.
Potency means the concentration at half of the fitted maximal effect.

The target of this experiment is Aromatase (Homo sapiens) (UniProt P11511). Briefly: qHTS assay to identify aromatase inhibitors (AID 743083). Further: nearly all actives have a fitted effect of over 55% in size. Particulars: MCF-7 aro ERE, testosterone-driven ERE luciferase, 24 h; series mostly up to 70.3 µM; activity, negative = inhibition: at the top concentration.
Sequence of Aromatase (Homo sapiens) (P11511 whole entry, looked up): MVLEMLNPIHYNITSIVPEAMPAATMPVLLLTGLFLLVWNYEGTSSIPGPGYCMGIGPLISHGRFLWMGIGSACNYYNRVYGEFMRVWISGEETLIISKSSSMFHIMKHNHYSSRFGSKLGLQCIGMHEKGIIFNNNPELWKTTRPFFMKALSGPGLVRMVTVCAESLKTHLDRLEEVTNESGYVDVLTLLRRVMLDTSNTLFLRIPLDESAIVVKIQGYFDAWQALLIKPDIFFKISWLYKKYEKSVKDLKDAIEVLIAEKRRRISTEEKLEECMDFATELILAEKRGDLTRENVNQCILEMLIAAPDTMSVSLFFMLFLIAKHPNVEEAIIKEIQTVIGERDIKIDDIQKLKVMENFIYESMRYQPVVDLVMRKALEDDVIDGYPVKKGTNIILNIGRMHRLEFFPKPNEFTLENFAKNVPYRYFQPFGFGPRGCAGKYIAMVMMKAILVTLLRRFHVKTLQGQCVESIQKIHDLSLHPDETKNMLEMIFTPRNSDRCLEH
In the case of `C=CCCCCCCCCCC`, the Potency result was “inactive”.
For the molecule `Clc1ccc(Sc2cc(Cl)c(Cl)cc2Cl)cc1`, the Potency entry is “inactive”.
For `Nc1ccc(N)c(Cl)c1`, the Potency was 61 µM (active) and inactive.
Same read-out and setting: the value for `Nc1ccc2c(c1)C(=O)c1ccccc1C2=O` was “inactive”; that for `c1ccc2c(c1)ccc1cc3c(ccc4ccccc43)cc12` was “inactive”; that for `CC(=O)[C@@]1(O)CC[C@H]2[C@@H]3C[C@H](C)C4=CC(=O)C=C[C@]4(C)[C@@]3(F)[C@@H](O)C[C@@]21C` was “inactive”.
On to `COC(=O)C(C)Oc1ccc(Oc2ncc(C(F)(F)F)cc2Cl)cc1` (stereo unspecified), for which the Potency entry was “inactive”.
For the molecule `O=C(O)c1cc(=O)[nH]c(=O)[nH]1`, the Potency entry was “inactive”.
For `CC(C)[C@@H]1CC[C@@H](C)CC1=O`, the Potency result was “inactive”.
`Nc1ccc(O)c(N)c1`: the Potency result was “inactive”.
Turning to `Cc1ccc(/C(=C\CN2CCCC2)c2ccccn2)cc1`, the Potency result is “inactive”.
In the case of `Cc1ccc([N+](=O)[O-])c(C)c1`, the “activity, negative = inhibition” value was 8.6% (inactive).
Take `CC/C=C\C/C=C\C/C=C\CCCCCCCC(=O)O`: the Potency result was “inactive”.
On the same count and under the same terms, the entry for `OC[C@@H](O)[C@@H](O[C@@H]1O[C@H](CO)[C@H](O)[C@H](O)[C@H]1O)[C@H](O)[C@@H](O)CO` is “inactive”; for `CC(=O)Nc1ccc2c(c1)Cc1cc(NC(C)=O)ccc1-2` it is “inactive”.
Take `Oc1ccc(C(c2ccc(O)cc2)C(Cl)(Cl)Cl)cc1`: the Potency is 61.1 µM (active).
Still for that read-out and setting: the value for `CC(C)(Oc1ccc(Cl)cc1)C(=O)O` was “inactive”; that for `IC(I)I` was “inactive”; that for `CCC(Cc1c(I)cc(I)c(N)c1I)C(=O)O` (stereo unspecified) was “inactive”.
For `CCC(=O)O[C@H]1[C@H](O[C@@H]2[C@@H](C)[C@H](O[C@H]3C[C@@](C)(OC)[C@@H](O)[C@H](C)O3)[C@@H](C)C(=O)O[C@H](CC)[C@@](C)(O)[C@H](O)[C@@H](C)C(=O)[C@H](C)C[C@@]2(C)O)O[C@H](C)C[C@@H]1N(C)C`, the “activity, negative = inhibition” value was -9.79% (inactive).
In the case of `COc1ccc(-c2coc3cc(O)cc(O)c3c2=O)cc1`, the Potency result is “inactive”.
